The list is not random: actives were taken first. Their share in the collection is about 9.4%.
NPC1 prom act = activators of NPC1 promoter. Huh7 NPC1 promoter luciferase reporter, 24 h. Potency, µM (titrated, usually from 9.22 µM), actives largely listed as activators. 2.4% of 320,000 active; note: nearly all actives have a fitted effect of over 60% in size
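Huh7 cells stably carrying NPC1 promoter–luciferase, plated in Opti-MEM with 10% FBS for 2 h, were exposed to compound in DMSO for 24 h at 37 °C; luciferase reagent was added for 10 min and luminescence read.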
FLuc counter = inhibits or activates purified firefly luciferase, miR-21 counter-screen; P08659; purified FLuc, Km substrates, luminescence inhibition; Potency, µM (doses to about 57.5 µM), hits mostly inhibitors; 6.9% of 360,000 active; AID 588342; note: nearly all actives have a fitted effect of over 55% in size
Target sequence (P08659 whole entry, looked up): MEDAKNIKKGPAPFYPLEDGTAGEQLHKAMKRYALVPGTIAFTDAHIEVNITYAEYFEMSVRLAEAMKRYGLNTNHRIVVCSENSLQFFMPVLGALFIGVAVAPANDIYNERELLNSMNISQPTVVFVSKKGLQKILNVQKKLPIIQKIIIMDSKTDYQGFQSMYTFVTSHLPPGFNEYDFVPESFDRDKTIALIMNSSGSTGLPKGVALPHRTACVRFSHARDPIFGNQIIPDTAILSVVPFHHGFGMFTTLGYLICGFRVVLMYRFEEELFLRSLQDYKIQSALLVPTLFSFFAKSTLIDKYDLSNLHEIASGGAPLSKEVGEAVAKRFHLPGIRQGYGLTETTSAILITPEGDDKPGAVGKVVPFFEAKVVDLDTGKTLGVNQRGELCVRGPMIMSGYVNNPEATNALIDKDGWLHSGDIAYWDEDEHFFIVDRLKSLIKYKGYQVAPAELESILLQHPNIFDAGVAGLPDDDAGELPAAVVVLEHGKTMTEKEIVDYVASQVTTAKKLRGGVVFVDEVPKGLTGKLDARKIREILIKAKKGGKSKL
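Biochemical qHTS of compounds, final roughly 60 µM downward over six points, against 10 nM purified firefly luciferase using Km concentrations of substrates (10 uM D-luciferin, 10 uM ATP) in Tris acetate pH 7.5 buffer; luminescence output.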
ELG1 genotoxic = induces genotoxicity in HEK293T cells with luciferase-tagged ELG1 | HEK293T ELG1-luciferase reporter, luminescence, 16 h | Potency, µM (titrated, usually from 46 µM), hits mostly activators | 1.3% of 330,000 active; note: nearly all actives have a fitted effect of over 60% in size
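Quantitative HTS format in 1536-well plates. HEK293T ELG1-luciferase reporter cells receive test compound and are incubated 16 hr at 37 °C, 5% CO2; ONE-Glo added, 30 min room temperature, then luminescence read.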
ELG1 repair inh = ELG1-dependent DNA repair inhibition | HEK293T ELG1-luciferase reporter, luminescence, 16 h; DNA damage induced by 5-fluorouridine | Potency, µM (series often up to 46.1 µM), usual class: inhibitors | 2.3% of 330,000 active; note: nearly all actives have a fitted effect of over 55% in size
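Cells (2,000 per well) received 5-fluorouridine plus test compound or DMSO and were incubated 16 hr at 37 °C, 5% CO2. Luciferase activity was read by luminescence 30 min after ONE-Glo addition; signal suppression marked inhibition of damage-induced ELG1 function.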
SMN2 splice up = enhancers of SMN2 splice variant expression | 2.8% of 210,000 active | AID 1458 | HEK293 SMN2-luciferase splicing reporter, luminescence, 30-36 h | Potency, µM (doses to about 46.1 µM), actives largely listed as activators; note: nearly all actives have a fitted effect of over 55% in size
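qHTS luciferase splicing reporter: luminescence rises when SMN2 exon 7 is included in transfected HEK293 cells. Compound exposure lasted 30-36 h at 37C, with 4.5 mM final sodium butyrate as control, followed by a ONE-Glo read.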
Rab9 promoter act = activators of Rab9 promoter | Huh7 Rab9 promoter-luciferase reporter, luminescence, 24 h | Potency, µM (top dose mostly 9.22 µM), actives largely listed as activators | 2.8% of 320,000 active | AID 485297; note: nearly all actives have a fitted effect of over 60% in size
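Steps: seed 1500 Huh7 Rab9-luc cells per well, rest 2 h at 37 °C; add compound in DMSO; incubate 24 h; add luciferase reagent, 10 min ambient; read luminescence.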
A number is an active result; – = inactive; ? = inconclusive; · = no result given; [ ] = dose if it differs, or a comment. Calls come from the whole dose curve; as a rule, active = well fitted curve in the direction sought with a large enough effect; inconclusive = small, poorly fitted or top-dose-only effect, or another doubt; inactive = no such curve, though single readings can be large; an effect the other way counts as inactive or inconclusive.

SMILES	NPC1 prom act	FLuc counter	ELG1 genotoxic	ELG1 repair inh	SMN2 splice up	Rab9 promoter act
C[N+](C)(C)[C@H](Cc1c[nH]c(=S)[nH]1)C(=O)O	·	·	·	·	–[9.22 µM]	·
COc1ccc2nc(N/C(N)=N/S(C)(=O)=O)nc(C)c2c1	–	15µM	?	?	·	–
CCc1nc2ccccc2c(C(=O)OCC(=O)Nc2cccc(S(=O)(=O)NC3=NCCCCC3)c2)c1C	–	–	–	13µM	·	–
CCN1CCN(Cc2c(O)ccc3c(C)c(-c4ccc(OC)cc4)c(=O)oc23)CC1	·	–	·	·	·	·
COc1ccc(Cl)cc1NC(=O)NCC1CCN(Cc2cc(C)ccc2C)CC1	–	–	–	?	·	–
CCOc1ccc(S(=O)(=O)NCc2ccc3c(c2)CCN3C(=O)c2ccc(C)cc2)cc1	·	–	·	·	·	·
Cc1cc2nc(-c3ccc(SCC(=O)NC(C)C)nc3)[nH]c2cc1C	2.8µM	2.1µM	–	?	?	3.2µM
CCC(Sc1ncc(S(=O)(=O)c2ccc(C)cc2)c(=O)[nH]1)C(=O)Nc1cc(C)ccc1C (stereo not drawn)	·	?	·	·	–	·
O=C(COc1ccc([N+](=O)[O-])cc1)N1CCC(c2nc3ccccc3s2)CC1	·	–	·	·	·	·
COc1cc(F)c(C2=CC(=O)C[C@H](c3ccc4c(c3)OCO4)C2)cc1F	–	–	–	16µM	·	–
CCCn1c(SCc2nc(-c3ccccc3C)no2)nnc1-c1ccc(Cl)cc1	·	–	·	·	–	·
COCCc1ccc(OC[C@H](O)CNC(C)C)cc1	·	·	·	·	–	·
CC(C)(C)c1ccc(C(=O)N/C(N)=N/c2nc3ccccc3o2)cc1	–	?	–	–	–	–
CC(C)(C)C(=O)Nc1ccc(-c2cnco2)cc1	–	16.9µM	–	?	·	–
COc1cccc(NC(=O)c2ccc3snnc3c2)c1	?	19µM	–	?	?	?
O=S(=O)(Nc1cccc2ncccc12)c1cccs1	–	–	–	4.1µM	–	–
Cc1cc(C)cc(NC(=O)C(Cc2ccccc2)NS(=O)(=O)c2ccc3c(c2)CCC(=O)N3)c1 (stereo not drawn)	·	–	·	·	–	·
Cc1noc(C)c1COc1ccc(C(=O)OCC(=O)c2ccc3c(c2)OCCO3)cc1	–	–	–	–	–	–
Cc1cccc(-n2ncc3c(N(CCO)CCO)ncnc32)c1	3.2µM	15µM	?	?	14µM	3.5µM
O=C(NC1CC1)c1ccc(Cn2c(SCc3ccccc3F)nc3cccnc32)cc1	·	4.8µM	·	·	·	·
O=C(Nc1nnc(-c2ccco2)s1)c1ccccc1	0.79µM	3µM	1.2µM	?	2µM	0.4µM
O=C(O)c1ccc(CN2C(=O)c3ccc(C(=O)O)cc3C2=O)cc1	–	–	–	–	·	–
CC(=O)Nc1sc(NC(=O)c2ccc(C)cc2)nc1-c1cccs1	–	–	–	–	11µM	–
Cc1nnc(NC(=O)c2cc(-c3ccco3)nc3ccccc23)s1	–	?	–	–	·	–
Cc1ccc(C(=O)Nc2sc3c(c2C(=O)O)CCCC3)o1	?	12µM	–	?	·	?
SMILES	NPC1 prom act	FLuc counter	ELG1 genotoxic	ELG1 repair inh	SMN2 splice up	Rab9 promoter act
CN(CC(=O)Nc1cccc(F)c1)C(=O)c1cn(-c2ccccc2)nc1-c1ccccc1	–	?	–	–	·	–
CCCCOc1ccc2c(c1)C(=O)c1cc(O)ccc1-2	?	26.9µM	?	?	·	3.16µM
Cc1nc2ccn(Cc3ccccc3)c(=O)c2cc1C(=O)N1CCN(c2ccc(F)cc2)CC1	–	–	–	6.5µM	·	–
CN(C)S(=O)(=O)c1cccc(C(=O)OCC(=O)Nc2ccc3c(c2)OCCO3)c1	–	?	–	–	·	–
O=C1CCCc2c1sc1nc3n(c(=O)c21)CCCCC3	?	–	?	?	–	–
Cc1ccccc1CC(=O)N1CCCC(CNC(=O)c2ccc(F)cc2)C1 (stereo not drawn)	–	–	–	–	·	–
COc1ccc(-n2c(=S)[nH]c3sc(-c4ccccc4)cc3c2=O)c(OC)c1	–	27µM	–	–	·	–
Cc1ccc2c(c1)c1ncnc(N3CCOCC3)c1n2C	–	15µM	–	?	–	–
CO[C@@H](NC(N)=O)C(=O)O	·	·	·	·	–[9.22 µM]	·
Cc1cc(N/C=C/C(=O)c2cccs2)ccc1F	?	0.953µM	2.91µM	?	14.1µM	3.98µM
Cc1ccc(Nc2nc(COC(=O)COc3ccc(C=O)cc3)cs2)cc1	?	2.7µM	?	?	35µM	?
CCC(C(=O)Nc1cc(OC)ccc1OC)n1c(C)c2cnn(-c3ccccc3)c(=O)c2c1C (stereo not drawn)	·	–	·	·	–	·
CCOC(=O)N1CC=C2C(C#N)=C(N)C(C#N)(C#N)[C@H](c3ccc(OC(C)C)c(OCC)c3)[C@H]2C1	–	–	–	13µM	?	–
CCOC(=O)c1[nH]c(C)c(CCC(=O)Nc2ccccc2OCC)c1C	·	–	·	·	·	·
O=C(NN=Cc1ccc(F)c(F)c1)c1ccc(NS(=O)(=O)c2cccs2)cc1	·	·	–	–	·	·
CCCCNc1nc2c(c(=O)n(C)c(=O)n2C)n1CCC	–	–	–	–	·	–
O=C(N/N=C/c1cccc([N+](=O)[O-])c1)c1c[nH]c2ccccc12	2.2µM	17µM	–	–	·	?
CC(C)C(=O)Nc1ccc(NC(=O)c2cccnc2)cn1	–	–	–	?	–	–
O=c1[nH]c(/C=C/c2cccc3ccccc23)nc2ccccc12	–	–	–	?	–	?
Cc1cccc(CCNC(=O)c2ccc(CSCc3cccc(Cl)c3)o2)c1	·	–	·	·	·	·
CCOC(=O)C1=C[C@@]2(CC)CCCN3CCc4c(n1c1ccccc41)C32 (stereo partly drawn)	·	·	·	·	–	·
O=S(=O)(NCC1CCCO1)c1ccc(-c2ccc(Cl)cc2)cc1 (stereo not drawn)	–	–	–	?	–	–
COc1ccc(C(=O)C2CCCN(C(=O)COc3ccc(C(C)=O)cc3)C2)cc1F (stereo not drawn)	–	–	–	14.6µM	–	–
CCCn1c(N)c(C(=O)CN(C)CC(=O)Nc2cc(C)ccc2C)c(=O)[nH]c1=O	–	–	–	?	·	–
O=C(Nc1cccc(S(=O)(=O)N2CCCC2)c1)c1ccc2c(=O)n3c(nc2c1)CCCCC3	–	12µM	–	5.8µM	–	–
SMILES	NPC1 prom act	FLuc counter	ELG1 genotoxic	ELG1 repair inh	SMN2 splice up	Rab9 promoter act
C/C(=N\NC(=O)CSCc1ccccc1Cl)c1cccc(NC(=O)c2ccccc2)c1	–	–	–	?	–	–
N#C/C(=C\c1ccc(-c2cccc([N+](=O)[O-])c2)o1)c1nnc(N2CCOCC2)n1-c1ccccc1	–	–	–	5.8µM	–	–
CCOc1ccc(C(=O)NCC(c2ccc3c(c2)OCO3)N2CCN(C)CC2)cc1 (stereo not drawn)	·	–	·	·	·	·
Cc1ccc(NC(=O)Nc2cnccn2)cc1	?	17µM	?	?	·	?
O=C(N/N=C/c1cccc(O)c1)c1cc(-c2ccc3c(c2)OCO3)n[nH]1	–	5.4µM	–	?	–	–
O=C(Nc1ccc2c(c1)CCC2)c1ccccc1	1.3µM	1.1µM	2.6µM	?	2µM	0.5µM
CCn1nc(C)c(Br)c1-c1nc(-c2ccc(C)cc2)no1	–	15µM	–	–	·	–
COc1cc(/C=C2/SC(=S)N(Cc3ccccc3)C2=O)ccc1O	–	27µM	?	?	·	–
O=C(Nc1ccc(NC(=O)C2CC2)nc1)c1ccccn1	0.56µM	6.7µM	?	?	·	1.3µM
Cc1nc(NCc2ccc(S(N)(=O)=O)cc2)c2c(C)c(C)sc2n1	–	–	–	–	·	–
COc1cccc(/C=N/Nc2ncnc(Cl)c2N)c1O	–	9.5µM	13µM	–	·	–
